# DT40 TDP1 CPT: DT40-hTDP1 cell growth loss with CPT | chicken DT40 Tdp1-/-;hTDP1 cells + 20 nM CPT, ATP luminescence, 48 h | Potency, µM (doses to about 46.2 µM), without a hit: at the top dose activity change, negative = growth inhibition, actives largely listed as inhibitors | 420,000 compounds, 12% hits | AID 686979; also: potency is read from the fitted curve at half-maximal effect; nearly all actives have a fitted effect of over 55% in size
#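 Chicken DT40 Tdp1-/- cells complemented with human TDP1, 400 cells/well, exposed to compounds plus 20 nM camptothecin for at least 48 h at 37 C; viability read as ATP content by CellTiter-Glo luminescence.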
# IL-1B inflam inh: blocks inflammasome-driven IL-1 beta release; activity change, % at 57.5 µM; 360,000 compounds, 4.7% hits; AID 743279; THP-1 LPS/ATP IL-1B secretion, AlphaLISA, 16 h; hits give low values; in the data active = activity change below about -50%; inconclusive = mostly about -30% to -49%
#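 Secreted IL-1B measured by AlphaLISA bead assay after 16 h compound exposure of THP-1 cells; compounds (final up to 57.5 uM) added 1 h before LPS (250 ng/mL) and ATP (1.25 mM) stimulation; lower signal means less secretion.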
# HT1080 IDH1KD tx: kills HT-1080 cells with IDH1 knockdown; AID 686971; 360,000 compounds, 2% hits; HT-1080 IDH1 knockdown viability, ATP luminescence, 48 h; Potency, µM (titrated, usually from 46.1 µM), inactives show at the top dose activity, negative = toxicity, most hits filed as cytotoxic;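 also: potency is read from the fitted curve at half-maximal effect; 0% = DMSO wells and -100% = cell-free medium wells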
#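 Using the IDH1-knockdown HT-1080 line run in the same batch and compound series as the NT line, viability after 48 h at 37 °C was determined by CellTiter-Glo luminescence and expressed as % activity.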
# HT1080-NT tox: kills 2HG-producing HT-1080-NT fibrosarcoma cells | HT-1080-NT fibrosarcoma viability, CellTiter-Glo ATP luminescence, 48 h | Potency, µM (series often up to 46.1 µM), for the others: at the top dose activity, negative = less viability, hits mostly cytotoxic | 360,000 compounds, 1.6% hits;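 also: NT is the 2HG producing partner of a matched IDH1 knockdown line; potency is read from the fitted curve at half-maximal effect; 0% = DMSO-treated cells and -100% = media-only wells without cells; nearly all actives have a fitted effect of over 55% in size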
#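 Viability of the 2HG-overproducing fibrosarcoma line after 48 hours of compound exposure at 37 degrees C was determined by luminescence with CellTiter-Glo, and concentration-effect curves were then fitted and categorized.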
# TDP1 cell noCPT: qHTS for Inhibitors of human tyrosyl-DNA phosphodiesterase 1 (TDP1): qHTS in cells in absence of CPT; Potency, µM (top dose mostly 46.2 µM), for inactives: top-dose activity change, negative = growth inhibition, usual class: inhibitors; 420,000 compounds, 15% hits; DT40 Tdp1-/- hTDP1 cells, no CPT, ATP luminescence, 48 h; AID 686978, 2013; also: potency is read from the fitted curve at half-maximal effect; nearly all actives have a fitted effect of over 55% in size
#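 Growth of hTDP1-complemented DT40 Tdp1-knockout cells is measured by ATP luminescence after at least 48 hr compound exposure at 37 °C, with DMSO substituting for the 20 nM CPT used in the parallel screen.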
# * = called active by the depositor; ? = inconclusive; · = no result shown; [ ] = remark or other dose. Shown are actives, neighbours in structure and some others; about 19% of the full set was active somewhere. Unless noted, calls follow the shape of the dose curve; as a rule, active = well fitted curve in the direction sought with a large enough effect; inconclusive = small, poorly fitted or top-dose-only effect, or another doubt; inactive = no such curve, though single readings can be large; an effect the other way counts as inactive or inconclusive. Unless noted, % is scaled to controls: 0 for no effect and ±100 for the full control effect.
SMILES,DT40 TDP1 CPT,IL-1B inflam inh,HT1080 IDH1KD tx,HT1080-NT tox,TDP1 cell noCPT
O=C(c1cn(-c2ccccc2)nc1-c1ccc(Cl)cc1)N1CCOCC1,-13%,-26,-1%,-1%,-19%
O=C(Nc1ccc(C(=O)OCc2cc(=O)n3c4c(sc3n2)CCCC4)cc1)c1ccccc1,0%,·,·,·,-12%
CCn1c(Oc2ccccc2)nc2c1c(=O)n(C)c(=O)n2C,?,10,-16%,-19%,-18%
CCc1nc2c(OCCn3cccc3)cccn2c1N(C=O)Cc1ccccc1,?,8,0%,21%,?
COc1ccc(NC(=S)Nc2ccccc2)c(OC)c1,?,-18,-1%,1%,-23%
Cc1ccc(OCc2nnc(SCC(=O)Nc3cccc4ccccc34)n2-c2ccccc2)cc1,?,-26,-19%,-22%,?
COc1ccccc1CNc1nc(NCc2cnc(C)cn2)c2sccc2n1,?,26,-15%,-25%,?
OC(c1cccc(Cl)c1)c1ncc(-c2ccc(Oc3ccccc3)cc2)[nH]1 (stereo unspecified),?,-52*,?,?,?
O=S(=O)(N/N=C1\CC(c2ccccc2)Oc2ccccc21)c1ccccc1 (stereo unspecified),-13%,-27,-11%,-9%,-13%
O=C(COC(=O)c1cnc(Cl)c(Cl)c1)NC1CC1,6%,?,-1%,-1%,-2%
COc1ccc(N2CCN(S(=O)(=O)CCNC(=O)COc3ccccc3OC)CC2)cc1,?,29,-1%,-1%,-7%
CN(CCc1ccccc1)C(=O)c1ccc(NC(=O)Cc2ccc(NC(=O)C3CCCN(C(=O)CCc4ccccc4)C3)cc2)cc1 (stereo unspecified),13µM*,9,?,-20%,10µM*
CCCCCCCCN1C(=O)[C@H](CC(=O)N2CCOCC2)C[C@@]2(C(=O)OC)CC(C)(C)CC=C12,21µM*,?,?,?,18µM*
Cc1cccc(NC(=S)NC(=O)c2ccco2)n1,5%,27,-1%,6%,-3%
O=C(c1cccc(F)c1)N1CCC2(CC1)CCN(c1ncccn1)CC2,?,·,·,·,18µM*
O=C1NC(Cc2ccccc2)c2nc3ccc(F)cc3c(=O)n2-c2cc3ccccc3cc21 (stereo unspecified),5.2µM*,-22,5.8µM*,5.8µM*,5.2µM*
CN(C)Cc1nc2ccccc2c(=O)n1Cc1nc(-c2cc3ccccc3o2)cs1,?,32,?,-13%,18µM*
O=C(NC1CCCCC1)N1CCN(c2ccc([N+](=O)[O-])cc2)CC1,13µM*,?,-2%,-4%,?
CCc1ccc(-c2cc(C(=O)Nc3c(C)n(C)n(-c4ccccc4)c3=O)c3ccccc3n2)s1,?,-28,?,-20%,16µM*
O=C(Nc1cccc2cccnc12)c1csc(COCCO)n1,23µM*,?,0%,-13%,13µM*
COc1ccc(N(CC(=O)NCCc2ccccc2)C(=O)c2csnn2)cc1OC,1%,10,7%,12%,20%
C=CCSc1nc(N)c(C(=O)Nc2ccccc2)cc1C#N,-22%,-1,-17%,-3%,-20%
O=C(Cc1cccs1)N/N=C/C(Br)=C/c1ccccc1,?,-7,?,?,?
CCC(Oc1ccccc1)C(=O)N1CCN(Cc2cc(=O)n3nc(-c4cccc(C)c4)sc3n2)CC1 (stereo unspecified),?,·,·,·,23µM*
CC(C)CC(=O)NC(=S)N(Cc1ccccc1)Cc1ccccc1,?,-13,-3%,-8%,?
SMILES,DT40 TDP1 CPT,IL-1B inflam inh,HT1080 IDH1KD tx,HT1080-NT tox,TDP1 cell noCPT
Cc1cc(Br)ccc1NC(=O)c1coc(=O)c2ccccc12,-27%,·,·,·,0%
COc1ccc(-c2noc(CN(C)C(=O)c3ccc4c(c3)OCO4)n2)cc1,-13%,-2,1%,-1%,-18%
CC1(C(=O)Nc2ccc(Cl)c(Cl)c2)CCN1CCc1ccccc1 (stereo unspecified),?,20,-1%,29%,?
CC(/C=N/NC(=O)c1n[nH]c2c1CCC2)=C\c1ccccc1,1.2µM*,63,0.37µM*,0.18µM*,1.3µM*
COCOc1cccc(CN2CCC2(C)C(=O)Nc2cc(OC)ccc2OC)c1 (stereo unspecified),26µM*,24,-18%,?,?
C[C@@H]1CN([C@H](C)CO)S(=O)(=O)c2ccc(Br)cc2O[C@@H]1CN(C)Cc1ccc(-c2ccccc2)cc1,?,-1,16µM*,18µM*,16µM*
Clc1ccc(CSc2nnc(-c3ccccn3)n2Cc2cccs2)cc1Cl,?,0,?,?,18µM*
CCOC(=O)c1ccc(NC(=O)CCc2nc(-c3ccccc3)no2)cc1,18µM*,-9,-28%,-1%,29µM*
O=C(CCC(=O)OCc1ccc(Br)cc1)Nc1ccccc1,16µM*,2,7%,2%,?
O=C(NCc1ccccc1Cl)c1ccccc1NC(=O)c1nsc2ccccc12,?,·,·,·,16µM*
CCOC(=O)C(CC)(CC)C(=O)/C=C/c1cccc(Br)c1,12µM*,-98*,?,?,18µM*
CNC(=O)c1ccc(CN(C)C(=O)/C=C/c2ccc(S(=O)(=O)N3CCCCCC3)cc2)cc1,23µM*,-4,-17%,-7%,23µM*
CN(C)c1ccc(C(CNS(=O)(=O)c2ccc(Cl)cc2)N2CCOCC2)cc1 (stereo unspecified),-17%,·,·,·,?
COC(=O)c1ccc(NC(=S)NC(=O)c2c(-c3ccccc3)noc2C)cc1,14%,4,1%,-6%,-4%
Cc1cc(Oc2ccccc2)nc(NCc2ccccc2)n1,12µM*,38,-17%,-6%,21µM*
O=C(NCC1CCCO1)c1ccccc1NS(=O)(=O)c1cc([N+](=O)[O-])ccc1Cl (stereo unspecified),15µM*,32,-7%,-11%,?
O=C(NCCCN1CCOCC1)c1ccc2c(c1)N(Cc1ccccc1)CCS2,?,?,-29%,-16%,23µM*
CCOc1ccc(CNC(=O)C2CCCN(S(=O)(=O)N(C)c3ccc(F)cc3)C2)cc1OC (stereo unspecified),15µM*,·,·,·,13µM*
CN(C)c1ccc(CNC(=O)C2(C)Cc3c(-c4cccc(C(F)(F)F)c4)ccnc3O2)cc1 (stereo unspecified),16µM*,24,18µM*,?,?
C/C(=N/NC(=O)c1ccncc1)c1ccccc1,4%,0,22%,11%,-5%
COc1ccc(C(C)=O)cc1OCc1ccccc1,5%,0,1%,6%,?
CC(=O)N1CCCC(C)(C(=O)N(C)Cc2cccc3ccccc23)C1 (stereo unspecified),23µM*,63,1%,14%,?
